This note sets out measurements from PubChem BioAssay (Tox21).

Results filed as inconclusive are left out. Where a call stands in place of a potency, no number is given. The source made the active and inactive calls. Calls come from the whole dose curve; as a rule, active = well fitted inhibition curve with a large enough effect in the repeat runs; inconclusive = weak or mixed curves; inactive = no such curve, though single readings can be large or run the other way.
Potency is the fitted concentration of half-maximal effect.

Chain of Cytochrome P450 3A4 (Homo sapiens) (P08684 whole entry, looked up): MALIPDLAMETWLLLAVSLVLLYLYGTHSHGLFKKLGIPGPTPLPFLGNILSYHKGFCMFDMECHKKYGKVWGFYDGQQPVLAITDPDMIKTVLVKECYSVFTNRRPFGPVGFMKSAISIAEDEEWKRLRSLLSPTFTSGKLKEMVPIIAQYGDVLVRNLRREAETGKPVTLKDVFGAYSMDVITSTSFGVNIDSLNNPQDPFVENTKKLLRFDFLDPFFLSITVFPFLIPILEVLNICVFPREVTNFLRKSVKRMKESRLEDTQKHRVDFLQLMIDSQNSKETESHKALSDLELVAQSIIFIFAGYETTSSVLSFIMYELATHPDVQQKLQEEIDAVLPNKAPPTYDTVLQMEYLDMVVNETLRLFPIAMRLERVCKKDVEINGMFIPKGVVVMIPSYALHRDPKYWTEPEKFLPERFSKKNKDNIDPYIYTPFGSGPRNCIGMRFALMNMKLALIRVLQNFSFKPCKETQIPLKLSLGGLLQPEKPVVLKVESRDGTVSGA

The target of this assay is Cytochrome P450 3A4 (Homo sapiens) (UniProt P08684). The assay can be described thus: Cytochrome P450 Family 3 Subfamily A Member 4 (CYP3A4) small molecule antagonists: luciferase reporter qHTS assay (AID 1671201). Note: nearly all actives have a fitted effect of over 50% in size. Conditions: P450-Glo CYP3A4 enzyme, luciferin luminescence, 1 h; series mostly up to 115 µM. An excerpt:
National Center for Advancing Translational Sciences [NCATS]
U.S. Environmental Protection Agency [EPA]
National Institutes of Environmental Health Sciences [NIEHS]
National Toxicology Program [NTP]
U.S. Food and Drug Administration [FDA]
Cytochrome P450 (CYP) enzymes are membrane-bound hemeproteins that play a key role in metabolism of drugs and xenobiotics. Evaluation of the effect of chemicals on CYP isozymes is useful to minimize the adverse drug reactions and toxicities in drug development process. Tox21 chemicals were tested for their effect on CYP enzyme activities by using P450-Glo (TM) screening systems (Promega Corporation, Madison, WI). These systems provide a luminescent method containing proluciferin substrates and are converted to luciferin products by CYP isozymes. The luciferin products formed are detected with a luciferin detection reagent, and the amount of light produced is proportional to CYP activity. P450-Glo (TM) CYP3A4 screening system (Catalog. No. V9910) was used to detect the compounds that interfere in CYP3A4 activity. The positive control compound used for CYP3A4 assay is ketoconazole (Sigma-Aldrich, St. Louis, MO).
Tox21 Assay Protocol Summary:
Two ul of enzyme-substrate mix was dispensed into medium binding white/solid 1536-well plates (Greiner Bio-One North America Inc., Monroe, NC) using a BioRaptr Flying Reagent Dispenser (FRD, Beckman Coulter, Brea, CA). Compounds dissolved in DMSO and positive control (ketoconazole) were transferred to the assay plates at 23 nl using a Pintool station (Wako, San Diego, CA). The assay plates were incubated at room temperature for 10 min. Then 2 ul of NADPH regeneration solution was added to each well of the assay plates using an FRD and incubated at room temperature for 1 h. The reaction was stopped by adding 4 ul of detection reagent using an FRD and after 20 min incubation at room temperature the luminescence signal was measured using a ViewLux plate reader (Perkin Elmer, Shelton, CT). Data were expressed as relative luminescence units.
On the technique in general: Reporter assays use an easily measured gene product as a stand-in for the process of interest.
Take `Cc1c(C(=O)NN2CCCCC2)nn(-c2ccc(Cl)cc2Cl)c1-c1ccc(Cl)cc1`: the Potency entry is “inactive”.

Turning to `CCCCCCCCCCCCCCC[C@H](O)[C@@H](N)CO`, the Potency entry is “inactive”.

On to `CCCC1C(CC)=CC(CC)=CN1c1ccccc1` (stereo not given), for which the Potency is 31.7 µM (active).

Consider `Cc1ccc(S)cc1`, for which the Potency result is “inactive”.

As to `CC1(C)C2=CCCC(C)(C)[C@]23CC[C@H]1C3`, the Potency was 35.6 µM (active).

Turning to `CSc1ccc(Oc2ccc(S(N)(=O)=O)cc2CN(C)C)cc1C`, the Potency entry is “inactive”.

Regarding `C[Si]1(C)O[Si](C)(C)O[Si](C)(C)O1`, the Potency entry is “inactive”.

Turning to `O=C(CS)OCCOC(=O)CS`, the Potency was 28.3 µM (active).

In the case of `O=C(O)c1ccc(CO)o1`, the Potency entry was “inactive”.

As to `COC(=O)Nc1nc2ccc(C(=O)c3cccs3)cc2[nH]1`, the Potency result was “inactive”.

Turning to `CC(C)(C)C(=O)O`, the Potency result was “inactive”.

`NC(=O)Nc1ccc(Cl)c(Cl)c1`: the Potency entry is “inactive”.

For the molecule `CN1Cc2cc(C(=O)N3CCC(C4CCNCC4)CC3)ccc2N[C@@H](CC(=O)O)C1=O`, the Potency result was “inactive”.

As for `CC(C)c1nnc2ccc(-c3ocnc3-c3cc(F)ccc3F)cn12`, the Potency result was “inactive”.

Consider `O=S1OCCO1`, for which the Potency result was “inactive”.

`Cc1nc2ccccn2c(=O)c1CCN1CCC(C(=O)c2ccc(F)cc2)CC1`: the Potency entry was “inactive”.

On to `CC(C)C(OC(=O)c1ccccc1)C(C)(C)COC(=O)c1ccccc1` (stereo not given), for which the Potency result is “inactive”.

Regarding `C/C=C(\C)C(=O)OCCC(C)CCC=C(C)C` (stereo not given), the Potency is 20 µM (active).

As to `COc1ccc([C@@H]2Sc3ccccc3NC(=O)[C@@H]2O)cc1`, the Potency result was “inactive”.

Regarding `CCCC(=O)O[C@]1(C(=O)COC(=O)CC)CC[C@H]2[C@@H]3CCC4=CC(=O)CC[C@]4(C)[C@H]3[C@@H](O)C[C@@]21C`, the activity change, negative = inhibition is 1.97% [at 23.6 µM] (inactive).

For `CCCCC/C(=C\c1ccccc1)CO`, the Potency entry was “inactive”.

For the molecule `NC(=O)Nc1ccc(Cl)cc1`, the Potency entry is “inactive”.

For the molecule `CCC(=O)Oc1ccc(/C(CC)=C(\CC)c2ccc(OC(=O)CC)cc2)cc1`, the Potency result was “inactive”.

With `C=CC(C)=CCC=C(C)C`, the Potency was 28.3 µM (active).

As for `NC(=O)Cn1c(=O)cc(CCN2CCN(c3nccc4sccc34)CC2)c2ccc(F)cc21`, the Potency is 5.64 µM (active).

`C/C(=N/NC(=O)c1ccncc1)C(=O)O`: the Potency entry was “inactive”.

Take `O=Cc1c(Cl)cccc1Cl`: the Potency entry was “inactive”.

Turning to `CC1(C)O[C@@H]2C[C@H]3[C@@H]4CCC5=CC(=O)C=C[C@]5(C)[C@H]4[C@@H](O)C[C@]3(C)[C@]2(C(=O)CO)O1`, the Potency is 3.47 µM (active).

Consider `CC(C)OCC1CO1` (stereo not given), for which the Potency result was “inactive”.

For `CO[C@H]1C=CO[C@@]2(C)Oc3c(C)c(O)c4c(O)c(c5c(c4c3C2=O)=NC2(CCN(CC(C)C)CC2)N=5)NC(=O)/C(C)=C\C=C/[C@H](C)[C@H](O)[C@@H](C)[C@@H](O)[C@@H](C)[C@H](OC(C)=O)[C@@H]1C`, the Potency was 9.81 µM (active).

With `CCCOCCOCCO`, the Potency result was “inactive”.

Turning to `Cc1ccc(S(=O)(=O)NC2CCCCC2)cc1`, the Potency was 17.7 µM (active).

On to `O=C(C(=O)c1ccccc1)c1ccccc1`, for which the Potency result is “inactive”.

On to `C[Si](NC1CCCCC1)(NC1CCCCC1)NC1CCCCC1`, for which the Potency result is “inactive”.

For `CC(=O)[C@H]1CC[C@H]2[C@@H]3C=CC4=CC(=O)CC[C@@]4(C)[C@@H]3CC[C@]12C`, the Potency entry was “inactive”.

Regarding `CC(=O)Nc1ccccc1C`, the Potency result is “inactive”.

Turning to `CNC(=S)NC`, the Potency entry is “inactive”.

On to `O=C(O)C(Cc1cc(I)c(O)c(I)c1)c1ccccc1` (stereo not given), for which the Potency result was “inactive”.

On to `CCCCCCCCCCOS(=O)(=O)O`, for which the Potency entry is “inactive”.

As to `CNC(=O)N(c1ccccc1)c1ccccc1`, the Potency entry was “inactive”.
